Among the test systems are NCI-H23 lung; NCI-H226 lung; NCI-H322M lung; NCI-H460 lung; HOP-92 NSCLC; NCI-H522 lung; A549/ATCC NSCLC; 786-0 renal; COLO 205 colon; DU-145 prostate; K-562 leukemia; MALME-3M melanoma; MDA-MB-231 breast; RXF 393 renal; SF-268 CNS; SF-295 CNS; SF-539 CNS; UACC-257 melanoma; M14 melanoma.
Common to all, as to experiment: NCI-60 one-dose screen, 48 h (100 = growth as untreated, 0 = no growth, -100 = all killed)
What all share (conditions): 10 µM unless noted

This is part of a sample that, as a whole, favours compounds with a hit. Of some 83,000 tested, about 20% had one in any assay.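 In brief: 96-well plates, 48 h treatment, single concentration, percent growth endpoint.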 A number with no mark means an inactive call. Active and inactive are the calls of the source. How the source made its calls: active means growth percent below 10; inactive means the rest.

For eight compounds, growth results are on record in PubChem BioAssay (NCI).

In the case of `CN1CCN(CCCOc2ccc3nc(Nc4ccc(F)c(F)c4)ccc3c2)CC1`, the growth was 51.5% with NCI-H23 lung; 62.9% in the test on NCI-H226 lung; 68% with NCI-H322M lung; 7.51% (active) in the test with NCI-H460 lung; 5.74% (active) in the test with HOP-92 NSCLC; -50.4% (active) in the test with NCI-H522 lung. Further, the growth with A549/ATCC NSCLC was 16.1%; in the test with 786-0 renal, 2.05% (active); in the test with COLO 205 colon, -72% (active); in the test on DU-145 prostate, 39.9%; in the test with K-562 leukemia, -30.3% (active); with MALME-3M melanoma, 3.13% (active). Moreover, the growth with MDA-MB-231 breast is -31.6% (active); in the test with RXF 393 renal, 48.6%; in the test on SF-268 CNS it was 46.5%; in the test with SF-295 CNS, -51.4% (active); in the test with SF-539 CNS it was 14.3%; in the test on UACC-257 melanoma, -52.9% (active). Also, the growth in the test on M14 melanoma was -53.1% (active).

`OC(c1cccc(-n2ccc(C(F)(F)F)n2)c1)c1cnccc1NC1CCCCCC1` (stereo not given): the growth was 53.1% with NCI-H23 lung; 67.3% with NCI-H226 lung; 6.47% (active) with NCI-H322M lung; -64.6% (active) in the test on NCI-H460 lung; -5.13% (active) in the test on HOP-92 NSCLC; 43.9% in the test with NCI-H522 lung. The growth with A549/ATCC NSCLC is 50.2%; in the test with 786-0 renal, 28.9%; with COLO 205 colon, -47.2% (active); in the test with DU-145 prostate, 2.76% (active); with K-562 leukemia, 3.64% (active); in the test with MALME-3M melanoma, -79% (active). Also, the growth with MDA-MB-231 breast was -76.4% (active); with RXF 393 renal it was 14.2%; in the test with SF-268 CNS, 64.4%; with SF-295 CNS, 81.3%; in the test on SF-539 CNS, 61.3%; in the test on UACC-257 melanoma, -17.8% (active). Further, the growth in the test with M14 melanoma is -75.1% (active).

For the compound `O=C1/C(=C/c2ccccc2)CCc2nc3ccccc3c(/C=C/c3ccc(Cl)cc3)c21`, the growth was 85.5% with NCI-H23 lung; 92.3% with NCI-H226 lung; 94.6% in the test on NCI-H322M lung; 93.4% with NCI-H460 lung; 79.8% with HOP-92 NSCLC; 71.1% in the test on NCI-H522 lung. Also, the growth in the test with A549/ATCC NSCLC is 93.5%; in the test on 786-0 renal, 99.8%; in the test on COLO 205 colon, 104%; in the test with DU-145 prostate, 98.1%; in the test on K-562 leukemia, 82%; in the test on MALME-3M melanoma, 105%. Moreover, the growth in the test with MDA-MB-231 breast was 86.6%; in the test on RXF 393 renal it was 96.3%; in the test on SF-268 CNS it was 87.5%; with SF-295 CNS, 96.3%; in the test with SF-539 CNS, 99.3%; in the test with UACC-257 melanoma, 82.8%. Also, the growth with M14 melanoma is 86.6%.

On to `COc1cc(/C=N/n2c(CN3CCOCC3)nc3ccccc3c2=O)cc(OC)c1OC`, for which the growth in the test on NCI-H23 lung is 98.9%; in the test with NCI-H226 lung, 115%; in the test with NCI-H322M lung, 90%; in the test with NCI-H460 lung it was 109%; with HOP-92 NSCLC, 106%; with NCI-H522 lung it was 97.9%. The growth in the test on A549/ATCC NSCLC is 92.3%; in the test with 786-0 renal it was 100%; in the test on COLO 205 colon it was 106%; in the test with DU-145 prostate, 115%; with K-562 leukemia it was 97.2%; in the test with MALME-3M melanoma, 106%. Also, the growth in the test on MDA-MB-231 breast is 102%; in the test on RXF 393 renal, 117%; with SF-268 CNS it was 98.1%; in the test on SF-295 CNS, 98.6%; in the test on SF-539 CNS, 97.9%; in the test on UACC-257 melanoma, 97%. Also, in the test on M14 melanoma, the growth was 102%.

Consider `Cc1cc(NCCCCNc2ccnc3cc(Cl)ccc23)nc(Nc2ccc(C(=O)N3CCCCC3)cc2)n1`, for which the growth was 41.3% with NCI-H23 lung; 98.6% in the test with NCI-H226 lung; 22.9% in the test with NCI-H322M lung; 6.46% (active) with NCI-H460 lung; 63.6% in the test with HOP-92 NSCLC; -42.2% (active) with NCI-H522 lung. Also, the growth was 13.1% in the test on A549/ATCC NSCLC; -87.6% (active) in the test on 786-0 renal; -67.8% (active) in the test on COLO 205 colon; 21.8% in the test on DU-145 prostate; -46.2% (active) with K-562 leukemia; -76.3% (active) in the test on MALME-3M melanoma. Besides, the growth was -41.1% (active) in the test with MDA-MB-231 breast; -74.4% (active) in the test on RXF 393 renal; -38.3% (active) in the test on SF-268 CNS; -60.3% (active) in the test on SF-295 CNS; -79.6% (active) in the test with SF-539 CNS; -67.5% (active) with UACC-257 melanoma. In addition, the growth in the test with M14 melanoma is -85% (active).

Take `CCC1(C2CCCC2)NC(=O)NC1=O` (stereo not given): the growth with NCI-H23 lung was 93.5%; in the test on NCI-H226 lung, 101%; in the test on NCI-H322M lung it was 106%; with NCI-H460 lung, 102%; in the test on HOP-92 NSCLC, 78.1%; in the test with NCI-H522 lung, 103%. Moreover, the growth in the test on A549/ATCC NSCLC is 104%; with 786-0 renal, 94.1%; in the test on COLO 205 colon, 108%; in the test with DU-145 prostate it was 101%; in the test with K-562 leukemia, 102%; in the test on MALME-3M melanoma, 97.5%. For the same compound, the growth with MDA-MB-231 breast was 95.6%; in the test on RXF 393 renal, 97.2%; in the test on SF-268 CNS it was 95.8%; with SF-295 CNS, 111%; in the test with SF-539 CNS, 86.3%; in the test with UACC-257 melanoma it was 105%. Besides, the growth with M14 melanoma is 102%.

`N#CC1=C(NC=O)Oc2c(ccc3ccccc23)C1c1ccccc1` (stereo not given): the growth in the test on NCI-H23 lung is 38.5%; with NCI-H226 lung, 62.6%; in the test with NCI-H322M lung, 75.4%; in the test on NCI-H460 lung, 19.9%; in the test on HOP-92 NSCLC it was 42.6%; in the test on NCI-H522 lung it was -2.8% (active). Moreover, the growth in the test with A549/ATCC NSCLC is 36.3%; in the test on 786-0 renal, 22%; with DU-145 prostate, 41.3%; with K-562 leukemia it was 15.1%; in the test with MALME-3M melanoma, 66.8%; in the test with MDA-MB-231 breast, 31.9%. Besides, the growth with RXF 393 renal was 25.5%; in the test on SF-268 CNS, 41.3%; in the test on SF-295 CNS, 29.3%; in the test on SF-539 CNS, 8.89% (active); in the test with UACC-257 melanoma it was 41.5%; in the test on M14 melanoma it was 10.2%.

Regarding `COc1cccc(-c2nc3sccn3c2-c2ccnc(NCCNS(=O)(=O)c3ccc(C(F)(F)F)cc3)c2)c1`, the growth in the test on NCI-H23 lung was 53.7%; in the test on NCI-H226 lung it was 34.8%; in the test on NCI-H322M lung, 72.3%; in the test on NCI-H460 lung it was 35.6%; in the test on HOP-92 NSCLC, 34.4%; in the test on A549/ATCC NSCLC, 38.1%. The growth with 786-0 renal was 51.6%; in the test with COLO 205 colon, 28.5%; in the test on DU-145 prostate, 49.4%; in the test with K-562 leukemia, 25.7%; in the test on MALME-3M melanoma, 42.2%; with MDA-MB-231 breast, 70.1%. Besides, the growth was 34% with RXF 393 renal; 35.8% in the test on SF-268 CNS; 27.7% in the test with SF-295 CNS; 53.7% in the test with SF-539 CNS; 39.2% in the test on UACC-257 melanoma; 38.4% with M14 melanoma.
